# Screens: PubChem BioAssay, National Center for Advancing Translational Sciences (NCATS)
# GALC G270D up = galactocerebrosidase G270D activity enhancement, cell-based; 145M-Twi-hGALC-G270D cells, HMU-beta-Gal fluorescence, 48 h; hit rate 0.1% among 45,000; AID 1159614; P54803; Potency, µM (series often up to 57.5 µM), most hits filed as activators; further: potency means the concentration at half of the fitted maximal effect; 0% is about no effect; nearly all actives have a fitted effect of over 65% in size
#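 qHTS, 1536-well; 145M-Twi-hGALC-G270D cells (WT line also made) in DMEM/F12 + 10% FBS; compound incubation on live cells; HMU-β-gal 0.1 mM final, pH 5.2, NaTC; carbonate stop; fluorescence increase = enhanced residual activity.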
# S16 viability = toxic to S16 Pmp22-F2sN Schwann cells; S16 Pmp22-F2sN Schwann cells viability, CellTiter-Glo, 24 h; Potency, µM (highest dose often 57.5 µM), inactives show at the highest dose activity change, negative = cytotoxicity, hits mostly cytotoxic; hit rate 0.48% among 43,000; AID 1508642; further: potency means the concentration at half of the fitted maximal effect; on the % scale 0 is the no-effect control and ±100 the full control effect; nearly all actives have a fitted effect of over 65% in size
#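 CellTiter-Glo counter-screen, qHTS, 1536-well. Cells: S16(c9) Pmp22-F2sN, 500-1,000/well in DMEM + 10% FBS. Cpd 23 nL pin transfer, 24 h, 37C/5% CO2. Read: luminescence, CCD imager.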
# PMP22 txn = modulators of PMP22 gene transcription in S16 Schwann cells; S16 Pmp22-F2sN Schwann cells, FLuc/NLuc coincidence luminescence, 24 h; Potency, µM (titrated, usually from 57.5 µM), inactives show at the highest dose activity change, negative = inhibition, hits mostly inhibitors; hit rate 2% among 43,000; active means clear falling dose curves in both reporters; inconclusive means both reporters move, but less clearly or upward; inactive means either reporter flat; the % is the NLuc reporter signal; further: potency means the concentration at half of the fitted maximal effect; on the % scale 0 is the no-effect control and ±100 the full control effect
#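 Transcriptional readout in edited S16(c9) cells: two luciferases reported from the Pmp22 locus, measured in turn after 24 h compound incubation.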
# SKOV3 invasion = blocks SKOV3ip1 adhesion and invasion in omental model | SKOV3ip1-GFP adhesion/invasion on 3D omental model, fluorescence | Potency, µM (top dose mostly 45.8 µM), without a hit: at the top dose activity change, negative = inhibition, most hits filed as inhibitors | hit rate 0.1% among 46,000;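 further: potency means the concentration at half of the fitted maximal effect; plate controls were DMSO wells for no effect and tomatine positive control wells for full effect; nearly all actives have a fitted effect of over 65% in size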
#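 Primary human omental fibroblast/mesothelial 3D culture pre-formed 48 h. SKOV3ip1-GFP cells added with compounds (0.36-46 umol/L), incubated 2 h RT/16 h 37 C, fixed; GFP cells quantified at 488/509 nm.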
# mTORC1 inh = reduces mTORC1 signaling in Tsc2 and p53 null MEF cells. Tsc2-/- p53-/- MEF, phospho-rpS6 immunofluorescence/PI, 24 h. Potency, µM (series often up to 38.3 µM), inactives show at the top dose activity change, negative = inhibition, actives largely listed as inhibitors. hit rate 0.78% among 44,000;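 further: potency means the concentration at half of the fitted maximal effect; plate controls were DMSO for no effect and rapamycin for full effect; nearly all actives have a fitted effect of over 50% in size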
#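 Read-out: phospho-S6 Alexa-488 intensity over PI intensity per well, scored as % active cells using thresholds from rapamycin (7.5 nM) and DMSO controls. Tsc2-/-, p53-/- MEFs exposed to compound for 24 h; PI cell count recorded as viability.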
# NLuc sat counter = NanoLuc enzyme inhibition artifact for PMP22 screen; shares compounds with PMP22 txn; Secreted NLuc enzyme (filtered S16 cell medium), Nano-Glo luminescence; Potency, µM (series often up to 57.5 µM), for inactives: at the top dose activity change, negative = inhibition, hits mostly inhibitors; hit rate 4% among 690; AID 1508638; further: potency means the concentration at half of the fitted maximal effect; on the % scale 0 is the no-effect control and ±100 the full control effect
# NLuc Km counter = counter-screen for PMP22 expression modulators: NanoLuc inhibition at Km; shares compounds with PMP22 txn; secreted NLuc enzyme, coelenterazine luminescence, Km conditions; Potency, µM (top dose mostly 57.5 µM), for inactives: at the highest dose activity change, negative = inhibition, usual class: inhibitors; hit rate 5% among 690; AID 1508639; further: potency means the concentration at half of the fitted maximal effect; on the % scale 0 is the no-effect control and ±100 the full control effect
# FLuc ctr PMP22 = inhibits firefly luciferase, PMP22 counter-screen | shares compounds with PMP22 txn | purified P. pyralis FLuc, luminescence, 10 min | Potency, µM (titrated, usually from 57.5 µM), for the others: at the top dose activity, negative = inhibition, most hits filed as inhibitors | 690 tested, under 10 active; further: % of control where 0% means no effect
# Target sequence (P08659 whole entry, looked up): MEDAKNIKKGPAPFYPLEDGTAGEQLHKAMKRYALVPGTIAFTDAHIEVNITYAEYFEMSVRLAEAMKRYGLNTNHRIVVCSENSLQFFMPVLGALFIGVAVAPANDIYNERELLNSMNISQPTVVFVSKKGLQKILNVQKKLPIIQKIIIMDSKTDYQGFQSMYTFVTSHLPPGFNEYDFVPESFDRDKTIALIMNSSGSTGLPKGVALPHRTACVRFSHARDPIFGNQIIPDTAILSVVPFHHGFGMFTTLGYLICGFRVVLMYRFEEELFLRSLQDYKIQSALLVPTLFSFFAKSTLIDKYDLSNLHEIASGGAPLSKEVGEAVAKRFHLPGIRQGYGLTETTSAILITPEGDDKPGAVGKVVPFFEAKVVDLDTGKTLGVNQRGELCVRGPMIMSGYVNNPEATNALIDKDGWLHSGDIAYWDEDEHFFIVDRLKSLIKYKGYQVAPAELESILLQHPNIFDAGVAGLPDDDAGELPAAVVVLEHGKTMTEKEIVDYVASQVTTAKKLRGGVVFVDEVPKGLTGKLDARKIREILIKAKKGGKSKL
# S16 viab conf = confirmation of cytotoxicity in S16 Pmp22-F2sN Schwann cells (luciferase reporters placed in the Pmp22 gene); shares compounds with PMP22 txn; S16 Schwann cells viability, CellTiter-Glo ATP luminescence, 24 h; Potency, µM (doses to about 57.5 µM), without a hit: top-dose activity change, negative = viability loss, hits mostly cytotoxic; hit rate 7% among 690; AID 1508641; further: potency means the concentration at half of the fitted maximal effect; on the % scale 0 is the no-effect control and ±100 the full control effect
# PMP22 txn cnf = PMP22 transcription modulation, confirmatory | shares compounds with PMP22 txn | hit rate 22% among 690 | S16 Schwann cells Pmp22-F2sN, dual luciferase, 24 h | Potency, µM (highest dose often 57.5 µM), for inactives: at the highest dose activity change, negative = inhibition, usual class: inhibitors; active means clear falling dose curves in both reporters; inconclusive means both reporters move, but less clearly or upward; inactive means either reporter flat; the % is the FLuc reporter signal; further: potency means the concentration at half of the fitted maximal effect
# PMP22 prot conf = confirmation of modulators of rat PMP22 protein expression | shares compounds with PMP22 txn | S16 Schwann cells Pmp22-HiBiT, luminescence, 48 h | Potency, µM (series often up to 27.9 µM), for the others: top-dose activity change, negative = inhibition, actives largely listed as inhibitors | 95 tested, under 10 active
# The depositor's hits bear a star; i = inactive; ? = inconclusive; . = not tested or not shown. This is a sample that favours compounds with a hit; in the whole collection about 2.6% have one here. Unless noted, the call rests on the fitted dose curve; in most records, active means well fitted curve in the direction sought with a large enough effect; inconclusive means small, poorly fitted or top-dose-only effect, or another doubt; inactive means no such curve, though single readings can be large; an effect the other way counts as inactive or inconclusive.
SMILES,GALC G270D up,S16 viability,PMP22 txn,SKOV3 invasion,mTORC1 inh,NLuc sat counter,NLuc Km counter,FLuc ctr PMP22,S16 viab conf,PMP22 txn cnf,others
CCOc1cc2c(c(F)c1OCC)C(=N)N(CC(=O)c1cc(N3CCOCC3)c(OC)c(C(C)(C)C)c1)C2,.,.,.,-27%,.,.,.,.,.,.,
CCOC(=O)c1ccccc1NC(=O)c1nn(C)c2c1COc1ccccc1-2,i,9%,17µM*,-6%,-17%,-7%,2%,-14%,-8%,18µM*,
CCn1cc(C(=O)NCCc2ccc(OC)c(OC)c2)c(=O)c2cc(S(=O)(=O)N3CCCCCC3)ccc21,i,?,?,6%,1%,?,?,-10%,-3%,-54%,
Fc1ccccc1Nc1c2c(nc3ccccc13)CCC2,i,-4%,?,-4%,3%,.,.,.,.,.,
CC(C)NC(=O)Cn1c(=O)nc(-c2ccccc2F)c2cc(Cl)ccc21,i,4%,-6%,-8%,0%,.,.,.,.,.,
CC(C)c1ccc(C2c3c(-c4ccccc4O)n[nH]c3C(=O)N2CCc2ccccc2)cc1 (centres undefined),i,-4%,?,-28%,3%,.,.,.,.,.,
COc1ccc(Nc2c3c(nc4ccccc24)CCC3)cc1Cl,i,?,10µM*,i,?,-19%,-2%,3%,-24%,?,
O=C(CCc1ccc(O)cc1)c1c(O)cc(O)cc1O[C@@H]1O[C@H](CO)[C@H](O)[C@H](O)[C@H]1O,.,.,.,-15%,.,.,.,.,.,.,
O=C(CSc1nnc(-c2ccc(Cl)cc2)o1)c1ccc([N+](=O)[O-])cc1,i,25%,?,i,-8%,.,.,.,.,.,
Cc1ccccc1S(=O)(=O)Cc1ccc(C(=O)N2CCN(c3cccc(Cl)c3)CC2)o1,i,?,12µM*,-2%,?,?,-20%,10%,-13%,9.7µM*,PMP22 prot conf=?
COc1ccc(-n2nc3c(N4CCCC(C(=O)NCc5ccccc5C)C4)nnc(C)c3c2C)cc1 (centres undefined),i,25µM*,13µM*,?,5.2µM*,-3%,-1%,0%,22µM*,?,
COc1ccc(C2=N[C@H](c3ccc(Cl)cc3)[C@H](c3ccc(Cl)cc3)N2C(=O)N2CCNC(=O)C2)c(OC(C)C)c1,.,.,.,25%,.,.,.,.,.,.,
Cc1ccc(CNC(=O)CSc2c3c(nc4ccc(Cl)cc24)CCCC3)cc1,i,1%,10µM*,i,-11%,-13%,?,-5%,5%,-17%,
